According to PubChem BioAssay (Tox21):
Several values for one entry are separate records, joined by “and”; a condition that tells them apart may be missing. Equal values may be shown once. Inconclusive results are not listed. Activity calls are given as the source filed them. Unless noted, calls come from the whole dose curve; as a rule, active = well fitted curve in the direction sought with a large enough effect in the repeat runs; inconclusive = weak or mixed curves; inactive = no such curve, though single readings can be large; an effect the other way counts as inactive or inconclusive.

Key:
[1] = qHTS assay to identify small molecule antagonists of the estrogen related receptor (ERR) signaling pathway from Tox21 library - cell viability counter screen (AID 1224834); note: nearly all actives have a fitted effect of over 30% in size; note: potency is the fitted concentration of half-maximal effect
Procedure, shortened: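 After 17.5 h of compound exposure at 37 C, ERR cells are incubated with CellTiter-Fluor for 30 min and fluorescence intensity serves as the viability measure.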

[2] = molecular target: Luciferin 4-monooxygenase (Photinus pyralis) (UniProt P08659); assay: qHTS assay to identify small molecule inhibitors of firefly luciferase (AID 1224835); note: nearly all actives have a fitted effect of over 25% in size; note: potency is the fitted concentration of half-maximal effect
Procedure, shortened: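 Quantitative HTS format; KM concentrations of both substrates. Purified P. pyralis FLuc activity quantified from luminescence images.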

[3] = qHTS assay to identify small molecule agonists of the constitutive androstane receptor (CAR) signaling pathway - cell viability counter screen (AID 1224836); note: nearly all actives have a fitted effect of over 45% in size
Procedure, shortened: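 23 h treatment, 37 C, 5% CO2. Cell line: HepG2 stably expressing hCAR with a CYP2B6-2.2kb construct. Co-treatment: PK11195, 0.75 uM final. Read-out: CellTiter-Fluor fluorescence intensity.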

[4] = qHTS assay to identify small molecule antagonists of the constitutive androstane receptor (CAR) signaling pathway - cell viability counter screen (AID 1224837); note: nearly all actives have a fitted effect of over 45% in size; note: potency is the fitted concentration of half-maximal effect
Procedure, shortened: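 Counter screen run in HepG2-CYP2B6-hCAR cells: 4 hr settle, compound titration (15 concentrations) with 50 nM CITCO, 23 hr at 37 C/5% CO2, CellTiter-Fluor fluorescence.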

[5] = qHTS assay to identify small molecule antagonists of the estrogen related receptor signaling pathway with the pleiotropic PPARgamma coactivator (PGC) from Tox21 10K library - cell viability counter screen (AID 1224840; active = well fitted cell-killing curve with a large enough effect in the repeat runs, not every such curve was filed as active; note: nearly all actives have a fitted effect of over 40% in size)
Procedure, shortened: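 Following seeding of 2,000 PGC/ERR cells/well and 6 hours' incubation, test compounds were delivered in DMSO. The plates then sat 17.5 hours at 37 C before a fluorogenic live-cell protease reagent (CellTiter-Fluor) was read after 30 min.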

[6] = qHTS assay to identify small molecule antagonists of the estrogen related receptor signaling pathway with the pleiotropic PPARgamma coactivator (PGC) from Tox21 10K library (AID 1224841; call rule not given here; note: actives are mostly falling curves and most rising ones were filed inactive; nearly all actives have a fitted effect of over 50% in size)
Procedure, shortened: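 qHTS antagonist format: PGC/ERR cells, 2k/well, compound in DMSO by pin transfer after 6 h attachment, 18 h treatment at 37 C, One-Glo luminescence read at 30 min.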

[7] = qHTS assay to identify small molecule agonists of the estrogen related receptor signaling pathway with the pleiotropic PPARgamma coactivator (PGC) from Tox21 10K library (AID 1224842); note: nearly all actives have a fitted effect of over 15% in size; note: potency is the fitted concentration of half-maximal effect
Procedure, shortened: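 PGC/ERR reporter cells (NTP line) were seeded 2,000 per well, rested 6 h at 37 C/5% CO2, then pin-dosed with compounds in DMSO for 18 h at 37 C; luciferase read by One-Glo luminescence after 30 min at room temperature.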

[8] = qHTS assay to identify small molecule agonists of the hypoxia (HIF-1) signaling pathway - cell viability counter screen (AID 1224844; calls by dose curve; note: nearly all actives have a fitted effect of over 50% in size)
Procedure, shortened: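 Cells (HRE-bla ME-180, 2,000 per well) sat 5 hrs at 37C, got compound for 17 hrs, were read for CCF4-AM FRET, and were finally lysed with CellTiter-Glo for a 30 min room-temperature luminescence read.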

[9] = qHTS assay to identify small molecule agonists of the hypoxia (HIF-1) signaling pathway (AID 1224846; active = well fitted activation curve with a large enough effect in the signal ratio in the repeat runs, not every such curve was filed as active; the % refers to the signal ratio)
Procedure, shortened: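 A low-serum medium (0.5% dialyzed FBS) holding 2,000 HRE-bla ME-180 cells per well is preincubated for 5 hrs, dosed with compounds by pintool, and kept a further 17 hrs at 37C, 5% CO2 before CCF4-AM FRET detection of beta-lactamase.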

[10] = qHTS assay to identify small molecule agonists of H2AX - cell viability counter screen (AID 1224847; calls by dose curve; note: nearly all actives have a fitted effect of over 30% in size; note: potency is the fitted concentration of half-maximal effect)
Procedure, shortened: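 Compounds tested at 15 concentrations were incubated 3 hr at 37C with wild-type CHO-K1 cells; cellular ATP-based luminescence (CellTiter-Glo) indicated viability.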

[11] = qHTS assay to identify small molecule antagonists of the estrogen related receptor (ERR) signaling pathway from Tox21 library (AID 1224848); note: nearly all actives have a fitted effect of over 50% in size; note: potency is the fitted concentration of half-maximal effect
Procedure, shortened: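 Screening used an ERR reporter line supplied by NTP, exposed for 18 h at 37 C to library compounds delivered in DMSO. Signal was luciferase luminescence developed with ONE-Glo at room temperature for 30 min.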

[12] = qHTS RealTime-Glo MT Cell Viability Assay in HepG2 cells - 24 hour (AID 1224867); note: nearly all actives have a fitted effect of over 50% in size; note: potency is the fitted concentration of half-maximal effect
Procedure, shortened: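 Luminescence read-out: viable HepG2 cells reduce a prosubstrate to a NanoLuc substrate, giving a signal proportional to live cell number. Reads taken at 0, 8, 16, 24, 32 and 40 h of compound exposure at 37 C.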

[13] = qHTS RealTime-Glo MT Cell Viability Assay in HEK293 cells - 32 hour (AID 1224868); note: nearly all actives have a fitted effect of over 50% in size; note: potency is the fitted concentration of half-maximal effect
Procedure, shortened: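 Nonlytic real-time viability readout: viable cells convert prosubstrate to NanoLuc substrate, giving luminescence proportional to live cell number. HEK293, 600 cells/well, compound added after 5 h, continuous culture at 37 C.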

[14] = A CellTox Green Cytotoxicity Assay to monitor cytotoxicity in HEK293 cells - 0 hour (AID 1224869); note: nearly all actives have a fitted effect of over 50% in size
Procedure, shortened: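 Fluorescence intensity, read at 0, 8, 16, 24, 32 and 40 h of compound treatment, reflected dye binding to DNA of dead HEK293 cells; compounds (23 nL, DMSO) were added 5 h after plating cells with reagent.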

[15] = qHTS RealTime-Glo MT Cell Viability Assay in HepG2 cells - 40 hour (AID 1224870); note: nearly all actives have a fitted effect of over 50% in size
Procedure, shortened: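 HepG2 cells mixed with RealTime-Glo MT reagents (NanoLuc plus cell-permeant prosubstrate) were seeded at 600 cells/well, incubated 5 h at 37 C/5% CO2, then pinned with compounds in DMSO; nonlytic luminescence tracked viability during 40 h treatment.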

[16] = molecular target: Nuclear receptor subfamily 1 group I member 3 (Homo sapiens) (UniProt Q14994); assay: qHTS assay to identify small molecule agonists of the constitutive androstane receptor (CAR) signaling pathway (AID 1224839); note: nearly all actives have a fitted effect of over 15% in size; note: potency is the fitted concentration of half-maximal effect;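 for activation: HepG2 cells stably carrying human CAR and a CYP2B6 luciferase reporter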
Procedure, shortened: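 Compounds tested at 15 concentrations on HepG2 cells stably harbouring hCAR and CYP2B6-2.2kb reporter constructs, co-treated with PK11195 (0.75 uM final), 24 h at 37 C; luminescent reporter signal quantified.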

[17] = molecular target: Thyrotropin receptor (Homo sapiens) (UniProt P16473); assay: qHTS assay to identify small molecule agonists of the thyroid stimulating hormone receptor (TSHR) signaling pathway (AID 1224843; calls by dose curve; note: nearly all actives have a fitted effect of over 45% in size)
Procedure, shortened: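 Cell line HEK293 with TSHR; density 800/well. Exposure 30 min RT. Readout HTRF cAMP (cAMP-d2/anti-cAMP-cryptate), 1 h RT before reading.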

[18] = qHTS assay to identify small molecule agonists of H2AX (AID 1224845; active = well fitted activation curve with a large enough effect in the signal ratio in the repeat runs, not every such curve was filed as active; the % refers to the signal ratio)
Procedure, shortened: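 Wild-type CHO-K1 cells plated overnight, then exposed 3 hr at 37C to compounds at 15 concentrations (0.76% DMSO). Lysed, then HTRF anti-pH2AX(S139)-cryptate/anti-H2AX-d2 detection after 24 hr at room temperature; emissions 665 and 620 nm.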

[19] = qHTS assay to identify small molecule agonists of the estrogen related receptor (ERR) signaling pathway from Tox21 library (AID 1224849; calls by dose curve; note: nearly all actives have a fitted effect of over 15% in size); settings: ERR reporter cell line, ONE-Glo luciferase, 18 h; at 92.4 µM (top of the series) unless noted
Procedure, shortened: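 Screening used an NTP-provided ERR luciferase cell line. Compounds in DMSO were added 6 h after seeding and left 18 h at 37 C before a 30 min ONE-Glo step and luminescence reading.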

[20] = molecular target: Nuclear receptor subfamily 1 group I member 3 (Homo sapiens) (UniProt Q14994); assay: qHTS assay to identify small molecule antagonists of the constitutive androstane receptor (CAR) signaling pathway (AID 1224838);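 note: HepG2 cells stably expressing hCAR with CYP2B6 luciferase reporter stimulated by CITCO; nearly all actives have a fitted effect of over 40% in size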; note: potency is the fitted concentration of half-maximal effect
Procedure, shortened: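 Cell line: HepG2 double-stable for hCAR and CYP2B6-2.2kb reporter. Agonist: CITCO, 50 nM final. Compounds: 15 concentrations, 24 h, 37 C. Detection: ONE-Glo luminescence.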
% is set by controls: 0 for no effect and ±100 for the full control effect.

Luciferin 4-monooxygenase (Photinus pyralis), sequence (P08659 whole entry, looked up): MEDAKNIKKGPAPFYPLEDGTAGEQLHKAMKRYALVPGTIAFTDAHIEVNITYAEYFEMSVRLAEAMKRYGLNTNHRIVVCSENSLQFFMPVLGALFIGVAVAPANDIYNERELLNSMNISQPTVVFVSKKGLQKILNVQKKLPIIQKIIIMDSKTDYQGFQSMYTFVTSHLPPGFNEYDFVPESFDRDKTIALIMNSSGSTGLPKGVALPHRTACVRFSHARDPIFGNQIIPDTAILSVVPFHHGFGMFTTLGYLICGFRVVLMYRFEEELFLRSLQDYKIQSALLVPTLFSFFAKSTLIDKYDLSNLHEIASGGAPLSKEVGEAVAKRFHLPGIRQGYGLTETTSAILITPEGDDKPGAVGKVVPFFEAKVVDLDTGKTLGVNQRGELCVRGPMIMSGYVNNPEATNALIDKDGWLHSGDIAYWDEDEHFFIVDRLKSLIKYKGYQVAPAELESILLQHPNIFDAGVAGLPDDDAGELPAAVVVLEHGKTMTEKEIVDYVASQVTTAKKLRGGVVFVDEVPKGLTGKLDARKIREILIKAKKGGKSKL
Nuclear receptor subfamily 1 group I member 3 (Homo sapiens), sequence (Q14994 whole entry, looked up): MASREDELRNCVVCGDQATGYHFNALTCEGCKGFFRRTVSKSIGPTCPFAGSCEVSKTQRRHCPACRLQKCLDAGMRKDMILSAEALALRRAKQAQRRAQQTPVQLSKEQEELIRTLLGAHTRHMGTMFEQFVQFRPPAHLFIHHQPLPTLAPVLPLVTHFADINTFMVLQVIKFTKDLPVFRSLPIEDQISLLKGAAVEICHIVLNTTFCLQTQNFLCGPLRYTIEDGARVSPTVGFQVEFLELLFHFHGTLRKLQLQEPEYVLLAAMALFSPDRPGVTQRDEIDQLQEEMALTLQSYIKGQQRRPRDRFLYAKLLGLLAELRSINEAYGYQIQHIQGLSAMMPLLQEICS
Thyrotropin receptor (Homo sapiens), sequence (P16473 whole entry, looked up): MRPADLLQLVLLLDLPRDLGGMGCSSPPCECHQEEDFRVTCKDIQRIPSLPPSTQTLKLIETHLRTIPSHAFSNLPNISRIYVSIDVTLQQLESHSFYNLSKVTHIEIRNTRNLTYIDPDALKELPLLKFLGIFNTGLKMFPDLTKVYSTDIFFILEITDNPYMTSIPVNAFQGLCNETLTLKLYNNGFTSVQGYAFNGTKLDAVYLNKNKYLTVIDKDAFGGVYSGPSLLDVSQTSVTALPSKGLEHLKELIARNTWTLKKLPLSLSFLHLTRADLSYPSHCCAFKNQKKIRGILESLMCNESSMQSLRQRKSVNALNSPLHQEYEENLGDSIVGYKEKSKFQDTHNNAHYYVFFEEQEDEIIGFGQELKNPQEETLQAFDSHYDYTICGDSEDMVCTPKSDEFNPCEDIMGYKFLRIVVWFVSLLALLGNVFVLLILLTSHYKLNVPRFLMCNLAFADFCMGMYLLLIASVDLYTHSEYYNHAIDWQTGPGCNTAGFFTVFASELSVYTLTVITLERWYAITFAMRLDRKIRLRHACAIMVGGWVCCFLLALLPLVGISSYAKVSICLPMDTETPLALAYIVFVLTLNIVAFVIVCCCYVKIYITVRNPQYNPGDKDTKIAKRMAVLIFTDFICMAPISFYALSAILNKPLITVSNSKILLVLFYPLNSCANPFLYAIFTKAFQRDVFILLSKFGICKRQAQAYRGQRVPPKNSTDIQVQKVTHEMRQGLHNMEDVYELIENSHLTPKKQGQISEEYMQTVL

CCC(C)=O
inactive: Potency [1] | Potency [2] | Potency [3] | Potency [4] | Potency [5] | Potency [6] | Potency [7] | Potency [8] | outcome [9] | Potency [10] | Potency [11] | Potency [12] | Potency [13] | Potency [14] | Potency [15]

Cc1oncc1C(=O)Nc1ccc(C(F)(F)F)cc1
active: Potency [2] 39.9 µM | Potency [16] 770 nM and 1.06 µM
inactive: Potency [1] | Potency [3] | Potency [4] | Potency [5] | Potency [17] | Potency [8] | Potency [18] | Potency [10] | Potency [12] | Potency [13] | Potency [14] | Potency [15]

Cc1cc(OI)c(C(C)C)cc1-c1cc(C(C)C)c(OI)cc1C
inactive: Potency [1] | Potency [2] | Potency [3] | Potency [4] | Potency [16] | Potency [5] | Potency [17] | Potency [8] | Potency [18] | Potency [10] | Potency [12] | Potency [13] | Potency [14] | Potency [15]

CC#N
inactive: Potency [1] | Potency [2] | Potency [3] | Potency [4] | Potency [5] | Potency [17] | Potency [8] | Potency [18] | outcome [9] | Potency [10] | Potency [11] | activity change, positive = activation [19] 6.68% | Potency [12] | Potency [13] | Potency [14] | Potency [15]

O=C(O)c1cccnc1C(=O)O
inactive: Potency [1] | Potency [2] | Potency [3] | Potency [4] | Potency [5] | Potency [17] | Potency [8] | Potency [18] | Potency [10] | Potency [12] | Potency [13] | Potency [14] | Potency [15]

CC1(C)C2=CCCC(C)(C)[C@]23CC[C@H]1C3
inactive: Potency [1] | Potency [2] | Potency [3] | Potency [4] | Potency [16] | Potency [8] | Potency [18] | Potency [10] | Potency [12] | Potency [13] | Potency [14] | Potency [15]

CCNC(=O)N1CCN(CCCC(c2ccc(F)cc2)c2ccc(F)cc2)CC1
inactive: Potency [2] | Potency [20] | Potency [7] | Potency [8] | Potency [18] | Potency [10] | activity change, positive = activation [19] -50.1% [at 42.5 µM] | Potency [12] | Potency [14] | Potency [15]
active: Potency [1] 18.8 µM | Potency [4] 21.1 µM | Potency [11] 7.5 µM

CCC(=O)OC/C=C/c1ccccc1
inactive: Potency [1] | Potency [3] | Potency [4] | Potency [20] | Potency [16] | Potency [8] | Potency [18] | Potency [10] | Potency [12] | Potency [13] | Potency [14] | Potency [15]

CCCCCCCCCCOS(=O)(=O)O
inactive: Potency [1] | Potency [3] | Potency [4] | Potency [16] | Potency [17] | Potency [8] | Potency [18] | outcome [9] | Potency [10] | Potency [12] | Potency [13] | Potency [14] | Potency [15]

CCC1(C)CC(=O)NC1=O (centres undefined)
inactive: Potency [1] | Potency [2] | Potency [3] | Potency [4] | Potency [5] | Potency [8] | Potency [18] | Potency [10] | Potency [12] | Potency [14] | Potency [15]

CN(C(=O)C(Cl)Cl)c1ccc(OC(=O)c2ccco2)cc1
inactive: Potency [1] | Potency [3] | Potency [4] | Potency [20] | Potency [16] | Potency [5] | Potency [17] | Potency [8] | Potency [18] | Potency [10] | Potency [12] | Potency [13] | Potency [15]

O=C(CCCN1CCN(c2ccc(F)cc2)CC1)NC1c2ccccc2CSc2ccccc21 (centres undefined)
inactive: Potency [1] | Potency [2] | Potency [16] | Potency [5] | Potency [17] | Potency [8] | Potency [18] | outcome [9] | Potency [14]
active: Potency [20] 29.8 µM

CC1=CC(O)CC(C)(C)C1 (centres undefined)
inactive: Potency [1] | Potency [2] | Potency [3] | Potency [4] | Potency [17] | Potency [8] | Potency [18] | outcome [9] | Potency [10] | activity change, positive = activation [19] 1.93% | Potency [12] | Potency [13] | Potency [14] | Potency [15]

OCC1CC=CCC1 (centres undefined)
inactive: Potency [1] | Potency [3] | Potency [4] | Potency [20] | Potency [16] | Potency [5] | Potency [17] | Potency [8] | outcome [9] | Potency [10] | Potency [12] | Potency [13] | Potency [14] | Potency [15]

CC[C@@H]([C@H](C)O)n1ncn(-c2ccc(N3CCN(c4ccc(OC[C@@H]5CO[C@@](Cn6cncn6)(c6ccc(F)cc6F)C5)cc4)CC3)cc2)c1=O
inactive: Potency [2] | Potency [20] | Potency [16] | Potency [18] | outcome [9]
active: Potency [1] 9.44 µM | Potency [10] 19.6 µM | Potency [13] 3.01 µM

CCc1nn(CCCN2CCN(c3cccc(Cl)c3)CC2)c(=O)n1CCOc1ccccc1
inactive: Potency [2] | Potency [4] | Potency [20] | Potency [16] | Potency [5] | Potency [17] | Potency [18] | outcome [9] | Potency [14]
active: Potency [1] 29.8 µM | Potency [12] 23.9 µM | Potency [13] 8.49 µM

NC(=O)N(O)[C@@H]1C=C[C@H](Oc2cccc(Oc3ccc(F)cc3)c2)C1
active: Potency [2] 31.7 µM | Potency [7] 27.3 µM
inactive: Potency [1] | Potency [4] | Potency [6] | Potency [17] | Potency [8] | Potency [18] | outcome [9] | Potency [10] | Potency [11] | activity change, positive = activation [19] -15% | Potency [12] | Potency [14] | Potency [15]

O=C(Nc1ccc([N+](=O)[O-])cc1)Nc1ccc([N+](=O)[O-])cc1
active: Potency [13] 7.56 µM
inactive: Potency [1] | Potency [2] | Potency [3] | Potency [4] | Potency [17] | Potency [18] | outcome [9] | Potency [14] | Potency [15]
